Source: the supplement of paper PMC3334620
In all, about 33,000 sequences were measured (“E-score (-0.5 to 0.5)”: median about -0.016, highest 2% from about 0.32 on). The full list was thinned out, with the highest values kept by preference.

Each sequence was assayed against T1, Stp1 (UniProt B3LFK1) (assay: PBM E-score (8-mer binding enrichment) (E-score (-0.5 to 0.5)); higher = stronger / more preferred TF binding). Details: protein concentration: 200 nM; construct: GST-full length.
T1 sequence: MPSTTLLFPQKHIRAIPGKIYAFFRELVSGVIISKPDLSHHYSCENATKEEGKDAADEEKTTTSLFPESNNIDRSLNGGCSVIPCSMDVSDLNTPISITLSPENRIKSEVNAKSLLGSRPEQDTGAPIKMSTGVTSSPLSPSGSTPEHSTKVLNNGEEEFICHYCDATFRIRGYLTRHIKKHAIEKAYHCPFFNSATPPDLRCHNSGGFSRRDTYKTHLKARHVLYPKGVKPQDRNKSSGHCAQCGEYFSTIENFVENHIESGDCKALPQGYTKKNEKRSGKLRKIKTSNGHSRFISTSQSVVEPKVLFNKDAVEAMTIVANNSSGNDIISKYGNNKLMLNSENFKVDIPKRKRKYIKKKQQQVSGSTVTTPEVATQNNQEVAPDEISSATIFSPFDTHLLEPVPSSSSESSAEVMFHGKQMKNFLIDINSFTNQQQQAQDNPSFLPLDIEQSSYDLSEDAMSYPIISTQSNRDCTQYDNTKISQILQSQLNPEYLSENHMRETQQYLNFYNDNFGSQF
Procedure, shortened: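 E-scores (a modified Wilcoxon-Mann-Whitney statistic) were assigned by the Universal PBM Analysis Suite to every ungapped eight-base word pooled with its reverse complement. The input came from universal all-10-mer Agilent arrays made double-stranded by primer extension and probed with GST-tagged yeast transcription factors at about 100-200 nM. Fluorescent anti-GST detected bound protein, and masliner normalised the scans.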

Row | Sequence | PBM E-score
1 | GAAAAGCC | 0.0718
2 | CCCGCGGC | 0.411
3 | GTTGGGCA | 0.0977
4 | CTTATAGC | -0.0511
5 | CACCATAC | -0.0768
6 | CGAGCGGA | 0.114
7 | CAGCGCCG | 0.446
8 | GCGTGGGA | -0.0429
9 | ACGGGGGC | -0.325
10 | CTCGAAAG | -0.053
11 | ATCAGCAT | 0.0572
12 | AGCGGCAT | 0.406
13 | GCCGCTTA | 0.39
14 | GGCCGTTA | 0.1
15 | GGCGCCAC | 0.384
16 | AAAGGTAC | -0.00049
17 | AAACGCCA | 0.345
18 | AACGGCCC | 0.235
19 | AGGCGACG | 0.209
20 | GCTGCTGA | 0.189
21 | CGAGCCGA | 0.124
22 | TATGCATA | 0.00403
23 | AGAAGTTC | 0.0255
24 | CCGAAATA | 0.0974
25 | CAACGCCA | 0.0795

Row | Sequence | PBM E-score
26 | CCTCCAGA | 0.0135
27 | AAATAAAC | 0.218
28 | AGCGCGGG | 0.098
29 | TGCCAGCA | 0.01
30 | AGTGCCAA | -0.0972
31 | AATCGCCG | 0.431
32 | GACGCGGA | 0.136
33 | CGTGCCGA | 0.352
34 | AAGCCGAA | 0.116
35 | ATATCGCG | 0.127
36 | CTCTGGCA | -0.203
37 | ACGCGGTC | -0.0102
38 | AGGCACGC | 0.209
39 | AATCTTCG | 0.196
40 | CTATATAG | -0.0268
41 | ATATATAG | 0.318
42 | GCGCCCCA | 0.353
43 | ACGGCCGG | 0.0865
44 | GATAGGGC | 0.0849
45 | GATACGGA | 0.285
46 | GCCCCTAA | -0.229
47 | AATGCCGG | 0.137
48 | GCCGTAAC | 0.33
49 | TCCGCTCA | -0.102
50 | AGGCAAAA | 0.344

Row | Sequence | PBM E-score
51 | AACGAGAA | 0.00842
52 | GAGCCGTA | 0.468
53 | ATGGCACA | 0.229
54 | ACGCCGAC | 0.204
55 | AAGGCTCG | -0.0294
56 | ATAAGGCA | 0.299
57 | TCTCGAGA | -0.01
58 | CCCGCATA | 0.21
59 | ATGACTGA | -0.164
60 | AACTGCCC | -0.192
61 | ATCGTACA | 0.0995
62 | AGTCCTTG | -0.0837
63 | CGGCATCA | 0.438
64 | CCCGTACC | 0.191
65 | CGCCGCTC | 0.434
66 | AAAGGCTG | -0.102
67 | TAACGCCA | 0.133
68 | CGCCTCTC | 0.0325
69 | TACACGCA | -0.204
70 | AACACGGG | 0.116
71 | GCACGGCC | 0.415
72 | CACCTTTA | -0.0604
73 | CGCGGAAC | 0.383
74 | AGACTTTC | -0.256
75 | AACGCCAC | 0.245

Row | Sequence | PBM E-score
76 | TCATCCGA | 0.0548
77 | ATGGCACG | 0.354
78 | AACGGCAG | 0.384
79 | AACAGCGT | 0.0405
80 | GAAGCTGC | -0.188
81 | AAGCCCCT | -0.287
82 | CACCGACA | 0.0706
83 | CTGGAAAG | -0.15
84 | CCATTGCC | 0.0367
85 | GGGCACAA | 0.202
86 | GGCGGAAC | 0.125
87 | ACGTTAAT | 0.112
88 | ACGGGGCG | 0.366
89 | CCTCTCTA | -0.212
90 | GGAACTTA | -0.0446
91 | AAGAGGCG | 0.298
92 | TATGCGGA | 0.207
93 | ATAGCAGC | -0.187
94 | CAGCGCGC | -0.00184
95 | AGCCTATG | -0.0976
96 | AGCGGAAA | 0.0606
97 | AAGGGCGG | -0.0196
98 | AATGTAGC | -0.0806
99 | GCCTCGTA | 0.346
100 | CCGCCTAC | -0.0313

Row | Sequence | PBM E-score
101 | GAAGAGGA | -0.286
102 | TGGGGCAA | -0.00868
103 | CGGCGAGC | 0.307
104 | CCCCTAAA | -0.228
105 | GCAGTGCC | 0.253
106 | GGCGGCCC | 0.0299
107 | GGCGCGAA | 0.37
108 | TAATAGCA | -0.0461
109 | AGGCGCTC | 0.137
110 | ATGAGGTG | -0.0679
111 | CCCGCGTA | -0.0603
112 | AGCGCCGA | 0.321
113 | ACGCCGTG | 0.485
114 | CACGGCGA | 0.474
115 | ACTGGCAG | 0.0412
116 | ATGCCTCG | 0.412
117 | GAGATTAC | -0.0779
118 | CTGGCCCC | -0.311
119 | AAAGAACA | -0.0165
120 | CGGCGAAC | 0.317
121 | CGCCGCCA | 0.154
122 | AAAGCCGC | 0.369
123 | GAACGTAA | 0.0655
124 | ATATCTAA | 0.0738
125 | AGGCGTCC | -0.0371

Row | Sequence | PBM E-score
126 | ATAAAGGG | 0.0416
127 | ACGGAATA | 0.0278
128 | GCCGGCTA | 0.0397
129 | CAGCGAAA | -0.0495
130 | ACCGGCGC | 0.3
131 | GACACGGA | 0.315
132 | CCTCGGAA | -0.0641
133 | AGGGCGTC | 0.131
134 | GCCACGGA | 0.163
135 | ATATGCCC | -0.155
136 | ATATCGCC | 0.322
137 | AGGCGGGG | 0.023
138 | AGTACGGC | 0.436
139 | AGACCAAT | -0.0691
140 | CGGACGTC | -0.00174
141 | AGCCGCGC | 0.424
142 | CCGCGCTA | 0.289
143 | GAAGCGGA | -0.0314
144 | GGGCACGA | 0.133
145 | CAAAAGGC | 0.359
146 | ACTATACC | -0.017
147 | GGGTTCCA | -0.286
148 | CTTCATCA | -0.0498
149 | CGGCATAC | 0.27
150 | TCACCGCA | -0.0824

Row | Sequence | PBM E-score
151 | GGGCACTA | 0.23
152 | ATTGGTGA | -0.0777
153 | CCATACGC | 0.0591
154 | CTGGGTGA | -0.229
155 | CACGGTAG | -0.0367
156 | CGGCGGCA | 0.418
157 | AAGCAGGC | -0.277
158 | CCGCGGCA | 0.441
159 | AGGCGCTG | 0.311
160 | GATATATA | 0.314
161 | CCTCTCTC | -0.339
162 | ACACGAAA | 0.0839
163 | AAGGAGAA | -0.131
164 | TCCTCTAA | -0.222
165 | AAACGGGT | 0.188
166 | AGGGTCAT | -0.233
167 | CCCCGCCG | 0.0774
168 | CGCGGCCA | 0.269
169 | GCCGGCAA | 0.106
170 | AAAAGGCG | 0.34
171 | GGGCGTAA | -0.0217
172 | CGTGCCAG | 0.172
173 | CCCCGTTC | -0.235
174 | CCGGCGCC | 0.367
175 | CCTCTCCC | -0.253

Row | Sequence | PBM E-score
176 | ATACCTGG | -0.284
177 | AAGGCGAT | 0.329
178 | CAACGGTA | -0.266
179 | AAGCTACT | -0.0664
180 | ATTGATTA | 0.338
181 | ATGCCATA | 0.117
182 | AGGCGCGG | 0.355
183 | AGCGGCAG | 0.301
184 | CGAGCCGC | 0.385
185 | AATTACTC | 0.144
186 | AGAGGCAG | -0.125
187 | AAATTAAG | -0.00684
188 | GCACGAAA | 0.326
189 | ATCTTGAG | -0.0881
190 | CTTGCCGC | 0.309
191 | CAAGCTAC | -0.171
192 | CTTTCTCC | -0.244
193 | GCCGGCGA | -0.00476
194 | GGGAGACC | -0.355
195 | CTAGCGCC | 0.16
196 | AGCCGCGA | 0.159
197 | CCATTAGG | -0.209
198 | GGAGTGAA | -0.0852
199 | CTAAACTA | -0.0468
200 | TTGAACAA | 0.0506

Row | Sequence | PBM E-score
201 | AACGCGCG | 0.232
202 | ACCTTACC | 0.0147
203 | CATCGCCA | 0.0899
204 | CTAGAGTC | -0.33
205 | ATCGCGCG | 0.235
206 | ACCGCGCC | 0.3
207 | CCTGCTTA | -0.0853
208 | CCGTATAA | 0.341
209 | ATTTGCCC | 0.109
210 | CAACCTGG | -0.101
211 | CCAAGGCA | 0.173
212 | AAGTCTGG | -0.218
213 | CGATCAAG | -0.0842
214 | GCCGCAGA | 0.372
215 | AGGGAGCA | -0.403
216 | CGCTGAAG | -0.108
217 | GTGTAGCA | -0.202
218 | AAAAGAAG | 0.19
219 | CAGGGCGC | 0.363
220 | CAGCCGTA | 0.306
221 | AGACACAA | 0.154
222 | ATGCCGCA | 0.468
223 | CGGCTCTA | 0.425
